Inconclusive results are not listed. The source made the active and inactive calls. How the source made its calls: active means hit-call score of the fitted dose curve at least 0.9, where 1 is the maximum; inconclusive means response in the unintended direction; inactive means score below 0.9.
Assay: Tanguay_ZF_120hpf_SWIM_legacy: (Legacy) Oregon State University Tanguay Lab 120 Hour Post-fertilization zebrafish Assay for Swim Bladder Malformation (AID 2283654);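 further: swim bladder malformation in each larva scored yes or no under brightfield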
Procedure, shortened: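 Embryos lacking chorions were exposed individually and statically to test chemical from 6 to 120 hpf at 28C, with 0.64% DMSO as vehicle. At 120 hpf, swim bladder malformation was recorded as present or absent by brightfield microscopy.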

SMILES | outcome | AC50
CCCCOC(=O)c1ccccc1 | inactive | 
O=C(O)c1cccc(C[C@@H]2COc3ccc(OCc4nc5cc(F)ccc5s4)cc3[C@@H]2O)c1 | inactive | 
CCCCC(CC)C(=O)OCCOCCOCCOC(=O)C(CC)CCCC (configuration not stated) | inactive | 
OCc1ccccc1 | inactive | 
NC(=O)N(O)[C@@H]1COc2cc(OCc3ccccc3)ccc21 | inactive | 
O=S1(=O)CCCO1 | inactive | 
CCCCCCCCCC | inactive | 
O=c1[nH]cnc2c1ncn2[C@H]1CC[C@@H](CO)O1 | inactive | 
O=S(=O)(O)c1ccc(N=Nc2c(O)ccc3cc(S(=O)(=O)O)ccc23)cc1 | inactive | 
Cn1cc[nH]c1=S | inactive | 
c1ccc(C(O[C@@H]2CCCN(CCc3ccc4c(c3)OCO4)C2)c2ccccc2)cc1 | inactive | 
CCCCCCCC/C=C\CCCCCCCC(=O)OC[C@@H](O)[C@H]1OC[C@H](O)[C@H]1O | inactive | 
c1ccc2cc3ccccc3cc2c1 | inactive | 
Cc1nc(-c2ccccn2)ncc1C(=O)Nn1cc(C)c2cc(F)ccc21 | inactive | 
OC(Cn1cncn1)(Cn1cncn1)c1ccc(F)cc1F | inactive | 
COc1cc2c(c(OC)c1OC)-c1ccc(OC)c(=O)cc1[C@@H](NC(C)=O)CC2 | inactive | 
CC(C)CC(C)O (configuration not stated) | inactive | 
C=CCc1cc(S(=O)(=O)c2ccc(O)c(CC=C)c2)ccc1O | inactive | 
CC[C@H](C)C(=O)O[C@H]1C[C@H](O)C=C2C=C[C@H](C)[C@H](CC[C@@H](O)C[C@@H](O)CC(=O)O)[C@H]21 | inactive | 
COc1cc(C(C)C)c2c(c1)S(=O)(=O)N(COc1cc(=O)n3cccc(OCCN4CCCCC4)c3n1)C2=O | inactive | 
OC[C@H]1O[C@@H]2O[C@H]3[C@H](O)[C@@H](O)[C@@H](O[C@H]4[C@H](O)[C@@H](O)[C@@H](O[C@H]5[C@H](O)[C@@H](O)[C@@H](O[C@H]6[C@H](O)[C@@H](O)[C@@H](O[C@H]7[C@H](O)[C@@H](O)[C@@H](O[C@H]1[C@H](O)[C@H]2O)O[C@@H]7CO)O[C@@H]6CO)O[C@@H]5CO)O[C@@H]4CO)O[C@@H]3CO | inactive | 
CCN(CC)C(=S)SSC(=S)N(CC)CC |  | 1100 nM (active)
CCc1cccc(CC)c1N | inactive | 
c1ccc2c(c1)-c1cccc3c1c-2cc1ccccc13 | inactive | 
CCCc1ccccc1 | inactive | 
CC(C)c1nnc2ccc(-c3ocnc3-c3cc(F)ccc3F)cn12 | inactive | 
CC(C)C(=O)Nc1ccc([N+](=O)[O-])c(C(F)(F)F)c1 | inactive | 
C[C@@H](Oc1ccc(CNC(=O)c2cccnc2Oc2ccc3c(c2)OCO3)c(F)c1)C(=O)O | inactive | 

Assay: Tanguay_ZF_120hpf_TRUN_legacy: (Legacy) Oregon State University Tanguay Lab 120 Hour Post-fertilization zebrafish Assay for Truncated Body (AID 2283655)
Procedure, shortened: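 Whole-embryo zebrafish screen: dechorionated 5D embryos, static exposure 6–120 hpf, 28C, sealed foil-covered plates, 0.64% DMSO. Binary truncation call; gain of signal versus DMSO baseline.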

SMILES | outcome | AC50
CCCCOC(=O)c1ccccc1 | inactive | 
O=C(O)c1cccc(C[C@@H]2COc3ccc(OCc4nc5cc(F)ccc5s4)cc3[C@@H]2O)c1 | inactive | 
COCc1nnc(-c2ccc[n+]([O-])c2)n1-c1c(Cl)c(Cl)cc2[nH]c(=O)c(=O)[nH]c12 | inactive | 
CCCCC(CC)C(=O)OCCOCCOCCOC(=O)C(CC)CCCC (configuration not stated) | inactive | 
OCc1ccccc1 | inactive | 
CCOc1ccc2[nH]cc(C(=O)NCc3ccccc3)c(=O)c2n1 | inactive | 
Cc1nccn1-c1ccc(Sc2cccc(C3(C(N)=O)CCOCC3)c2)cc1 | inactive | 
NC(=O)N(O)[C@@H]1COc2cc(OCc3ccccc3)ccc21 | inactive | 
O=S1(=O)CCCO1 | inactive | 
O=c1[nH]cnc2c1ncn2[C@H]1CC[C@@H](CO)O1 | inactive | 
CCCCN1C(=O)[C@@H]([C@H](O)C2CCCCC2)NC(=O)C12CCN(Cc1ccc(Oc3ccc(C(=O)O)cc3)cc1)CC2 | inactive | 
c1ccc(C(O[C@@H]2CCCN(CCc3ccc4c(c3)OCO4)C2)c2ccccc2)cc1 |  | 38200 nM (active)
c1ccc2cc3ccccc3cc2c1 | inactive | 
C=CCc1cc(S(=O)(=O)c2ccc(O)c(CC=C)c2)ccc1O | inactive | 
CC[C@H](C)C(=O)O[C@H]1C[C@H](O)C=C2C=C[C@H](C)[C@H](CC[C@@H](O)C[C@@H](O)CC(=O)O)[C@H]21 | inactive | 
CCCCCCCC1CCC(=O)O1 (configuration not stated) | inactive | 
COc1cc(C(C)C)c2c(c1)S(=O)(=O)N(COc1cc(=O)n3cccc(OCCN4CCCCC4)c3n1)C2=O | inactive | 
OC[C@H]1O[C@@H]2O[C@H]3[C@H](O)[C@@H](O)[C@@H](O[C@H]4[C@H](O)[C@@H](O)[C@@H](O[C@H]5[C@H](O)[C@@H](O)[C@@H](O[C@H]6[C@H](O)[C@@H](O)[C@@H](O[C@H]7[C@H](O)[C@@H](O)[C@@H](O[C@H]1[C@H](O)[C@H]2O)O[C@@H]7CO)O[C@@H]6CO)O[C@@H]5CO)O[C@@H]4CO)O[C@@H]3CO | inactive | 
CCN(CC)C(=S)SSC(=S)N(CC)CC |  | 904 nM (active)
CCCCCCOC(=O)CC(CC(=O)OCCCCCC)(OC(=O)CCC)C(=O)OCCCCCC | inactive | 
c1ccc2c(c1)-c1cccc3c1c-2cc1ccccc13 | inactive | 
CC(C)c1nnc2ccc(-c3ocnc3-c3cc(F)ccc3F)cn12 | inactive | 
CC(C)C(=O)Nc1ccc([N+](=O)[O-])c(C(F)(F)F)c1 | inactive | 
C[C@@H](Oc1ccc(CNC(=O)c2cccnc2Oc2ccc3c(c2)OCO3)c(F)c1)C(=O)O | inactive | 

From PubChem BioAssay (EPA / NIEHS)
